Mm-Cpn inhibitor: Inhibitors of TCP-1 ring complex (TRiC) of Methanococcus maripaludis (MmCpn): qHTS. Chaperonin Mm-Cpn (Methanococcus maripaludis). purified Mm-Cpn ATPase, ADP Transcreener TR-FRET. Potency, µM (doses to about 76.9 µM), for the others: at the top dose activity, negative = inhibition, actives largely listed as inhibitors. 0.031% of 330,000 active. AID 504842, 2011; also: potency is read from the fitted curve at half-maximal effect; % is scaled to controls: 0 for no effect and ±100 for the full control effect; nearly all actives have a fitted effect of over 80% in size
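ATPase turnover read by TR-FRET ADP competition (Eu cryptate antibody/ADP-d2, 665/590 nm): 10uM ATP final, 25nM Mm-CPN final, 30 min 37degC after 10-min compound preincubation, pH 7.4 Tris/KCl/MgCl2/DTT buffer.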
CCT modulator: High-Throughput Screening for Modulators of Cytosolic Chaperonin Activity; purified chaperonin ATPase assay, HTRF ADP detection, 30 min; activity change, % (test concentration not listed), hits read low; 0.3% of 360,000 active; in the data active = activity change below about -30%; also: % is scaled to controls: 0 for no effect and ±100 for the full control effect
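Enzyme 40 or 20 nM (batch-dependent) in Tris pH 7.4/KCl/MgCl2/DTT; cpd 76 uM single point; ATP 10 uM; 30 min 37 °C; Transcreener ADP HTRF detection, 30 min RT; ratio 665/615.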
Epigenetic reg: Quantitative High-Throughput Screen for Regulators of Epigenetic Control. murine LDR cells, GFP reporter derepression, 30 h. Potency, µM (top dose mostly 53.9 µM), inactives show at the top dose GFP activation, usual class: activators. 0.2% of 280,000 active; also: potency is read from the fitted curve at half-maximal effect; % of control where 0% means no effect; nearly all actives have a fitted effect of over 60% in size
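Murine LDR cells carrying a silenced, genomically integrated CMV-driven GFP reporter were exposed to compound for 30 hours at 37 C. After PBS washes, GFP-positive cells (20–120 um objects) were counted by laser-scanning microplate cytometry.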
Akt phos inh: HTS Assay for Inhibitors of Akt Phophorylation: Primary Screen; activity change, % for hits at 50 µM; 0.32% of 360,000 active; Neuro2A IGF-stimulated pAkt S473 HTRF, 20 min; hits give low values; AID 651550, 2012; in the data active = activity change below about -80%; inconclusive = mostly about -51% to -80%; also: % is scaled to controls: 0 for no effect and ±100 for the full control effect
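Neuro2A cells in DMEM with 0.5% FBS, overnight at 37 deg C, given compound at single 50 µM final, then IGF (6 nM final) for 20 min at 37 deg C. Lysed; phospho-Akt Ser473 by HTRF after 24 h, 665/615 ratio.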
MBNL1 CUG block: qHTS Assay for Inhibitors of MBNL1-poly(CUG) RNA binding. Muscleblind-like protein 1 (Homo sapiens), Q9NR56. TR-FRET MBNL1-His/biotin-(CUG)12 binding, 665/545 ratio. Potency, µM (series often up to 57.5 µM), for the others: at the top dose activity change, negative = inhibition, most hits filed as inhibitors. 0.036% of 280,000 active. AID 2675, 2010; active = well fitted inhibition curve with a large enough effect in the signal ratio, with a control signal flat, not every such curve was filed as active; inconclusive = small, poorly fitted or top-dose-only effect, or effect the other way, or a change in a side signal; inactive = no such curve, though single readings can be large or run the other way; the % refers to the signal ratio; also: potency is read from the fitted curve at half-maximal effect; % is scaled to controls: 0 for no effect and ±100 for the full control effect
Target sequence (Q9NR56 whole entry, looked up): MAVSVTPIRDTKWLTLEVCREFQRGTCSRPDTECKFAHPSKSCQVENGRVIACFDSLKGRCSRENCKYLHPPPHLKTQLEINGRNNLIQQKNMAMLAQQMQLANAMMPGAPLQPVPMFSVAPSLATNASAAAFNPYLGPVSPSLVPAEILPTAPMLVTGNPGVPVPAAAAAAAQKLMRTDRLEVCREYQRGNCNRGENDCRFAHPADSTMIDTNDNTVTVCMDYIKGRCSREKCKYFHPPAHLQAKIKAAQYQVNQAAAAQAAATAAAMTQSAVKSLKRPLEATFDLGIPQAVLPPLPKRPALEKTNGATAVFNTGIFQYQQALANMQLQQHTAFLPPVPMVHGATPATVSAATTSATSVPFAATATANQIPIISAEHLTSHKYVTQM
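Inhibition of protein-RNA binding appears as loss of TR-FRET between terbium anti-His antibody on MBNL1-His and streptavidin-XL665 on biotin-(CUG)12. Activity is normalized to buffer-only and uninhibited-complex controls.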
uPA generation: qHTS for Inhibitors of Cell Surface uPA Generation. cell surface uPA generation assay, qHTS. Potency, µM (highest dose often 38.3 µM), without a hit: top-dose activity change, negative = inhibition, actives largely listed as inhibitors. 0.31% of 330,000 active. AID 540303, 2011; active = well fitted inhibition curve with a large enough effect; inconclusive = small, poorly fitted or top-dose-only effect; inactive = no such curve, though single readings can be large or run the other way; tested in mouse RAW 264.7 cells; also: potency is read from the fitted curve at half-maximal effect; % is scaled to controls: 0 for no effect and ±100 for the full control effect; nearly all actives have a fitted effect of over 55% in size
* marks the source's active call; other numbers are inactive results; i = inactive; u = inconclusive; x = not tested or not shown; ! = not confirmed by another sample; [ ] = dose if it differs, or a comment. In the library only some 0.97% were active in any assay of this set; here they are far more common. Unless noted, calls follow the shape of the dose curve; as a rule, active = well fitted curve in the direction sought with a large enough effect; inconclusive = small, poorly fitted or top-dose-only effect, or another doubt; inactive = no such curve, though single readings can be large; an effect the other way counts as inactive or inconclusive.

SMILES	Mm-Cpn inhibitor	CCT modulator	Epigenetic reg	Akt phos inh	MBNL1 CUG block	uPA generation
COC(=O)c1cccc(NC(=O)c2ccccc2)c1	1.7%	-0.4	0.3%	i	-7.2%	-13.4%
Cc1cccc(C(=O)N2CCN=C2SCc2ccc([N+](=O)[O-])cc2)c1	2.0%	2.7	-1.4%	i	10.7%	0.4%
O=C(CSc1nnc(Cc2ccccc2)n1-c1cccc(Cl)c1)N1CCOCC1	-1.5%	-1.3	-7.4%	-131.8%*	0.7%	1.0%
Cc1ccccc1CNC(=O)Nc1cccs1	0.8%	1.9	0.0%	i	-11.9%	-6.6%
COc1ccccc1-c1sc2ccccc2c1-c1ccc2c(c1)OCCO2	20µM*	-6.1	x	i	x	-5.4%
COc1cc(/C=C/C(=O)OCC(=O)N2c3ccccc3CC2C)cc(OC)c1OC (stereo not given)	0.7%	-1.2	x	i	x	10µM*
O=C(O)c1cc(NC(=O)c2cccc(F)c2)cc(NC(=O)c2cccc(F)c2)c1	-0.1%	1.0	x	i	-8.8%	-0.3%
CCCCCCc1cc2cc(-c3nnc(-c4ccc(C)cc4)o3)c(=O)oc2cc1O	x	x	2.24µM*	x	x	x
O=C(O)c1ccc(N=Cc2c(O)ccc3oc4c(c23)CCCC4)cc1	0.8%	0.0	-1.4%	i	x	1.8%
Cc1ccc(NC(=O)CN2C(=O)C3C4C=CC(C4)C3C2=O)cc1S(=O)(=O)N(C)C (stereo not given)	0.4%	0.0	-0.9%	i	x	-3.2%
COc1ccc(CCC(=O)Nc2cc(S(=O)(=O)N3CCOCC3)ccc2OC(C)C)cc1	0.0%	-1.4	x	i	x	9.6%
Cc1n[nH]c(C)c1N1C(=O)c2cccc3c(Br)ccc(c23)C1=O	-2.0%	-2.5	3.0%	-113.4%*	u	-2.3%
CCNc1nc(SCC(=O)Nc2ccccc2)nc(N2CCOCC2)n1	-2.0%	-2.0	x	i	-3.3%	-5.3%
S=C(Nc1ccc(Cl)cc1Cl)N1CCCCC1	2.2%	-65.9*	0.0%	i	x	-4.0%
CCN1CCc2c(sc(NC(=O)c3ccc(S(=O)(=O)N4CCCCCC4)cc3)c2C(=O)NC)C1	-4.2%	-0.7	x	i	7.1%	-3.9%
CCOCCn1c(SCCc2ccccc2)nc2c1c(=O)[nH]c(=O)n2C	0.8%	1.6	-0.8%	i	-2.1%	-5.0%
O=C(C1CC1)N1CCN=C1SCc1ccccc1	1.4%	3.5	-0.8%	i	1.4%	1.6%
CC1Sc2n(c3ccccc3[n+]2C)N=C1c1ccccc1 (stereo not given)	1.9%	-34.1*	0.0%	i	0.0%	-16.1%
S=C(Nc1ccccc1Cl)N1CCCCCC1	0.4%	-0.2	-0.1%	i	-6.7%	0.2%
CCn1cc(-c2cc(C(F)(F)F)n3nc(C(=O)O)cc3n2)c(C)n1	0.0%	-0.7	0.0%	-111.9%*	u	0.4%
CC(C)CC(C(=O)Nc1oc(-c2ccco2)c(-c2ccco2)c1C#N)N1C(=O)c2ccccc2C1=O (stereo not given)	-6.5%	-1.6	2.3%	i	19.2%	4.7%
Cc1c(C(=O)NCc2ccc3c(c2)OCO3)oc2ccc(S(=O)(=O)N3CCCCCC3)cc12	x	-0.1	-0.7%	-112.3%*	6.7%	4.3%
C=CCCC(=O)Nc1nc(C)c(-c2csc(Nc3ccccc3OC)n2)s1	u	-0.5	-0.4%	i	63.6%	3.55µM*
COc1cc(OC)c(NC(=O)Nc2sc3nc4n(c(=O)c3c2C)CCC(C)CC4)cc1Cl (stereo not given)	x	x	1.4%	x	x	x
COc1cccc(NC(=O)C(=O)N2CCOCC2)c1	-0.4%	0.4	4.2%	-100.3%*	-20.4%	-4.8%
SMILES	Mm-Cpn inhibitor	CCT modulator	Epigenetic reg	Akt phos inh	MBNL1 CUG block	uPA generation
CC(C)c1ccc(S(=O)(=O)c2cnc(SCC(=O)Nc3ccc4c(c3)OCCO4)[nH]c2=O)cc1	x	x	2.7%	x	x	x
Cc1ccc(S(=O)(=O)N(C)CC(O)Cn2c3ccccc3c3ccccc32)cc1 (stereo not given)	-5.0%	-2.9	0.0%	-113.6%*	-2.1%	7.0%
COc1ccc(CCNc2nc(-c3ccc(OC)c(OC)c3)cc(C(F)(F)F)n2)cc1OC	x	x	5.1%	x	x	x
COc1cc(/C=C(/C#N)c2ccc(F)cc2)ccc1OCc1ccc(C(=O)O)o1	-2.0%	1.3	-1.0%	i	u	x
COc1ccc(Cl)cc1NC(=O)CN1C(=O)CSc2ccc(S(=O)(=O)N3CCCC3)cc21	x	x	-1.5%	x	x	x
COCCCn1c(SC(C)C(=O)Nc2c(C)n(C)n(-c3ccccc3)c2=O)n[nH]c1=O (stereo not given)	0.0%	-3.1	x	i	x	19.4%
Cc1ccccc1-c1n[nH]c(=S)o1	u	0.1	2.7%	-102.5%*	111.9%	1.7%
NCCCC[C@H](NC(=O)C1CCNCC1)c1nnc(CN)o1	x	x	0.0%	x	-1.4%	x
Cn1ccc2cc(-c3ccc4ncnc(NCc5cccs5)c4c3)ccc21	u	x	x	x	x	7.94µM*
O=C(NNC(=S)Nc1ccc(Cl)cc1)c1cccs1	-2.1%	-70.6*	1.1%	i	-15.1%	-6.0%
CCCOC(=O)c1cccc(NC(=O)C(C)(C)C)c1	0.1%	-1.3	0.0%	i	1.3%	-2.6%
CN(C)c1nc(-c2ccccc2)ncc1S(=O)(=O)c1ccccc1	-3.6%	-32.3*	-1.9%[10.1 µM]	i	3.6%	12.0%
CC(C)(C)OC(=O)CC12CCCCC1NC(=O)O2 (stereo not given)	0.2%	-49.2*	x	i	-7.6%	14.4%
COC(=O)c1ccc(Nc2cc(C)nc3ccc(C)cc23)cc1	0.5%	-39.0*	3.2%	i	x	-7.6%
Cc1cccc(C)c1NC(=O)CCCSc1nnc(-c2ccco2)o1	-6.5%	2.4	0.5%	-110.9%*	-3.9%	0.5%
CSc1ccc(/C=C/C(=O)NC(=O)c2ccccc2O)cc1	-2.6%	-1.9	-0.8%[10.1 µM]	i	11.9%	11.2µM*
COC(=O)c1ccccc1NC(=O)CSc1nccn1C	-4.0%	0.0	6.1%	-98.6%*	-1.5%	-3.0%
Cc1nnsc1C(=O)N1CCC(CO)(Cc2ccccc2Cl)CC1	1.0%	-0.7	0.5%	i	-6.7%	0.9%
O=C(CNC1C(=O)Nc2ccccc21)Sc1ccccc1 (stereo not given)	1.2%	-0.1	-1.9%	-111.3%*	0.4%	0.5%
COc1ccc(N(CC(=O)Nc2cccnc2)S(=O)(=O)c2ccccc2)cc1OC	0.6%	-0.4	x	i	5.3%	6.7%
CCOc1c2ccc(C(=O)NCc3ccc(OC(F)(F)F)cc3)cc2nn1CC	-0.4%	-59.2*	-1.2%	i	10.8%	9.5%
CCN1/C(=C/c2ccc3cc(C)ccc3[n+]2C)Sc2ccc3sccc3c21	u	0.8	10µM*	i	u	10µM*
O=C(Cn1cc2c(n1)CCCC2)NCCCN1CCN(c2ccccc2F)CC1	1.4%	-46.3*	0.7%	i	-6.9%	8.3%
